Experimental data as given in the supplement of paper PMC6555819.

Test system: RARb homodimer (NR concentration 270 nM)
Assay: PBM binding z-score (relative to random genomic background probes); higher = stronger binding; sequences stand for … in GC…GCGATTGACAGCGTAGAATGAAGG
Method in brief: (§1)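 Custom Agilent 4×180K protein-binding microarrays carried double-stranded probes, each with a 34-nt variable region. These regions held direct-repeat seeds, single-nucleotide variants, half-site ablations and random human genomic background sequences. Ligand-free nuclear receptor dimers were incubated on the arrays for 1 h, antibodies against each partner (one per run) detected binding, and scanned fluorescence was regression-normalized. Binding z-scores take the random background probes as reference.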

Sequence | PBM binding z-score
CCTACTGGGCCATAAGGTCATTGATATCAACGTT | 3.91
TCTAGCAGGCCCGAGGGTCACTCAAGAGGTACGG | 2.43
CCTACAGGGCCACGAAAGGTCATTGATTCAGTGA | 5.01
TCTCGGAGGACACCAAGGTCAGAGCTTTCCAGAG | 3.68
CCTTACGGGTCACTCCAGGTTGTAGCATCGGAGT | 2.84
TAGCCTACGTCAGATCGGGCCAGTATACGCTATA | -0.763
CAAACTAGGTCACGATAGGTCAAAGTCGAATGAC | 4.88
GCTGCTAGGTCAACTGATGGTCAGCAAAAGCTCG | 3.66
ATACCAAGGTGATCGTGGGGTCGTTGATACTAAC | 1.69
ATATGTAGGTTGTCGGGTCATTCAGTTTGCGCAT | 2.51
TCAGACAGGTGAAGGTAACGCAGGTACGCAGTCG | 0.708
CAAACTAGGTCACCGGAAGTTCAAAGTCCGCATG | 4.69
TCTTGTAGATCAAAGGTAAAGAAAGCCGAAGCCT | -0.121
CAAACTAGGTCACCGGAAGGTCAACGTCCGCATG | 5.99
CCAGACAGGTGAGAAGGTAAATCAGCCTCGATTA | 0.187
TCTGCTAGGTCAGTTGGTCAGTTAACGAGCTGCC | 2.57
AGTCAAAGTTCATCTAGGTAACGTAGGATATGCT | 4.05
CCTACTGGGACAAGGTCATTGATCAGTCAAAGCA | 3.22

Test system: RARg:RXRa (NR concentration 270 nM, RXRa partner concentration 90 nM)
Assay: as above
Method in brief: as §1

Sequence | PBM binding z-score
CAAACTAGGTCAGAACAGGACAGTGAAGGATGAT | 2.51
TCTAGTAGATCAACAGGAGGTTAAGAAAGATCGA | 0.662
TCATATAGATAAAAGGTGAAAGTCGGTGTGGTAA | 1.23
TCTCGGTGGACACGAAAGGTCAGAGCTCGACATC | 4.38
CCTAGCAGGCCAGGGTCTCTCAAGCATTTCGCTT | -0.659
TTACCAAGGTGAGCTGAGGTCGTTGAACCAACTC | 1.21
ATCGAAAGGTCGAGGTGATTATAGAGAAAGGGAA | 4.24
CGTCCAAGGTCAAAGGTCGGTGAAGAGATGACGG | 7.18
AGAATGATGTTATACGTAGATCAGGGAAGAAAGT | 0.194
ATTCCAAGGTGATCGTGAGGTCGTTGATACTAAC | 2.23
TCTAGCAGGCCACAGGGTCACTCAAGAGGTACGG | 3.5
TGTCAAAGTTCAAAGGAAACGTAAGTATCCACAC | 5.07
GGAACGATGGCATTCGAGTTGATAGCATGGCGAT | -0.259
CTCGAAAGGTCGTGCTCAGGTGAGTATTCCAAAC | 5.04
TCTCGGAGGACACGAAGGTCAGAGGTTTCCAGAG | 3.24
ATATGTAGCTTATCGGGTCATTCAGTTTGCGCAT | 1.85
CCGACTGGGGCACAAAGGTTACCATACCATCCGG | 2.34
GGAACGAGGGGAAAGTTGATAGCATCTGTCGACG | 0.0991
CGAACTAGGTGATCCAGGACAGTGAATACATTGA | 0.151
TCATATAGGTAAACGGTGAAAGTCGGTGTGGTAA | 0.178

Sequence | PBM binding z-score
CCGACTGGGGCAGAAAGGTTGCCATACCATCCGG | 0.253
ATAGGTAGGTTAGCTGGGGTCATTCAGACTAGGC | 4.35
CCTACTGGGCCATAAGGTCATTGATATCAACGTT | 3.77
TCTAGCAGGCCCGAGGGTCACTCAAGAGGTACGG | 2.27
CCTACAGGGCCACGAAAGGTCATTGATTCAGTGA | 5.13
TCTCGGAGGACACCAAGGTCAGAGCTTTCCAGAG | 2.96
CCTTACGGGTCACTCCAGGTTGTAGCATCGGAGT | 4.14
TAGCCTACGTCAGATCGGGCCAGTATACGCTATA | -0.503
CAAACTAGGTCACGATAGGTCAAAGTCGAATGAC | 6.44
GCTGCTAGGTCAACTGATGGTCAGCAAAAGCTCG | 5.17
ATACCAAGGTGATCGTGGGGTCGTTGATACTAAC | 2.14
ATATGTAGGTTGTCGGGTCATTCAGTTTGCGCAT | 2.24
TCAGACAGGTGAAGGTAACGCAGGTACGCAGTCG | 0.407
CAAACTAGGTCACCGGAAGTTCAAAGTCCGCATG | 7
TCTTGTAGATCAAAGGTAAAGAAAGCCGAAGCCT | 0.243
CAAACTAGGTCACCGGAAGGTCAACGTCCGCATG | 8.58
CCAGACAGGTGAGAAGGTAAATCAGCCTCGATTA | 0.461
TCTGCTAGGTCAGTTGGTCAGTTAACGAGCTGCC | 2.69
AGTCAAAGTTCATCTAGGTAACGTAGGATATGCT | 5.54
CCTACTGGGACAAGGTCATTGATCAGTCAAAGCA | 4

Test system: RARg homodimer (NR concentration 270 nM)
Assay: as above
Method in brief: as §1

Sequence | PBM binding z-score
CAAACTAGGTCAGAACAGGACAGTGAAGGATGAT | 3.33
TCTAGTAGATCAACAGGAGGTTAAGAAAGATCGA | 0.244
TCATATAGATAAAAGGTGAAAGTCGGTGTGGTAA | 0.872
TCTCGGTGGACACGAAAGGTCAGAGCTCGACATC | 4.33
CCTAGCAGGCCAGGGTCTCTCAAGCATTTCGCTT | -0.606
TTACCAAGGTGAGCTGAGGTCGTTGAACCAACTC | 0.931
ATCGAAAGGTCGAGGTGATTATAGAGAAAGGGAA | 4.23
CGTCCAAGGTCAAAGGTCGGTGAAGAGATGACGG | 6.2
AGAATGATGTTATACGTAGATCAGGGAAGAAAGT | 0.393
ATTCCAAGGTGATCGTGAGGTCGTTGATACTAAC | 0.975
TCTAGCAGGCCACAGGGTCACTCAAGAGGTACGG | 2.75
TGTCAAAGTTCAAAGGAAACGTAAGTATCCACAC | 5.18
GGAACGATGGCATTCGAGTTGATAGCATGGCGAT | -0.016
CTCGAAAGGTCGTGCTCAGGTGAGTATTCCAAAC | 3.61
TCTCGGAGGACACGAAGGTCAGAGGTTTCCAGAG | 3.9
ATATGTAGCTTATCGGGTCATTCAGTTTGCGCAT | 1.35
CCGACTGGGGCACAAAGGTTACCATACCATCCGG | 1.92
GGAACGAGGGGAAAGTTGATAGCATCTGTCGACG | 0.188
CGAACTAGGTGATCCAGGACAGTGAATACATTGA | 0.467
TCATATAGGTAAACGGTGAAAGTCGGTGTGGTAA | -0.128

Sequence | PBM binding z-score
CCGACTGGGGCAGAAAGGTTGCCATACCATCCGG | 0.175
ATAGGTAGGTTAGCTGGGGTCATTCAGACTAGGC | 3.5
CCTACTGGGCCATAAGGTCATTGATATCAACGTT | 3.15
TCTAGCAGGCCCGAGGGTCACTCAAGAGGTACGG | 1.72
CCTACAGGGCCACGAAAGGTCATTGATTCAGTGA | 5.03
TCTCGGAGGACACCAAGGTCAGAGCTTTCCAGAG | 3.73
CCTTACGGGTCACTCCAGGTTGTAGCATCGGAGT | 3.94
TAGCCTACGTCAGATCGGGCCAGTATACGCTATA | -0.517
CAAACTAGGTCACGATAGGTCAAAGTCGAATGAC | 6.71
GCTGCTAGGTCAACTGATGGTCAGCAAAAGCTCG | 5.41
ATACCAAGGTGATCGTGGGGTCGTTGATACTAAC | 0.593
ATATGTAGGTTGTCGGGTCATTCAGTTTGCGCAT | 1.66
TCAGACAGGTGAAGGTAACGCAGGTACGCAGTCG | 0.419
CAAACTAGGTCACCGGAAGTTCAAAGTCCGCATG | 6.24
TCTTGTAGATCAAAGGTAAAGAAAGCCGAAGCCT | -0.165
CAAACTAGGTCACCGGAAGGTCAACGTCCGCATG | 8.16
CCAGACAGGTGAGAAGGTAAATCAGCCTCGATTA | 0.353
TCTGCTAGGTCAGTTGGTCAGTTAACGAGCTGCC | 3.81
AGTCAAAGTTCATCTAGGTAACGTAGGATATGCT | 6.32
CCTACTGGGACAAGGTCATTGATCAGTCAAAGCA | 3.34
